# Bioassay records: PubChem, National Center for Advancing Translational Sciences (NCATS)
# The list is not random: actives were taken first. Their share in the collection is about 3.8%.
# S2 tox = reduces viability in counter-screen for ATXN expression inhibitors | S2 cells (HEK-293 line with an ATXN2-luciferase reporter) viability, CellTiter-Fluor protease fluorescence, 24 h | Potency, µM (series often up to 56.7 µM), usual class: cytotoxic | 400,000 tested, 0.49% active | AID 651635; further: nearly all actives have a fitted effect of over 40% in size
# ATXN2 expr inh = inhibitors of ATXN2 expression | Potency, µM (highest dose often 57 µM), most hits filed as inhibitors | 360,000 tested, 0.72% active | HEK-293 ATXN2-luciferase reporter, luminescence, 24 h | AID 1745845; further: nearly all actives have a fitted effect of over 55% in size
#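 qHTS (up to 57 uM final) was run with 24 h compound exposure of reporter cells at 37 °C. Each well was multiplexed: SteadyGlo luminescence measured ATXN2-luciferase expression after a fluorogenic Gly-Phe-AFC viability readout (25 uM final).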
# TGFb SMAD3 inh = blocks TGF-b signaling; HepG2 CAGA-GFP TGF-b/SMAD3 reporter, GFP fluorescence, 18 h; TGF-beta stimulated, 500 pg/mL final; Potency, µM (top dose mostly 46.1 µM), hits mostly inhibitors; 410,000 tested, 1.2% active; further: nearly all actives have a fitted effect of over 65% in size
#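 Read-out: total well GFP (ex488/em500-530) summed from mean per-cell fluorescence. Cells: HEPG2 CAGA-GFP, 1% FBS DMEM, 18 h at 37 degrees C with 500 pg/mL final TGF-beta. Unstimulated wells served as the full-inhibition control; stimulated DMSO wells = 0%.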
# HepG2 tox = counter-screen for TGF-b inhibitors: cytotoxicity in HepG2 cells; HepG2 CAGA-GFP viability, ATP luminescence, 18 h; Potency, µM (series often up to 46.1 µM), actives largely listed as cytotoxic; 410,000 tested, 0.76% active; AID 588856
#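 HepG2 CAGA-GFP cells (1000/well, DMEM with 1% FBS) received compound, then TGF-beta at 500 pg/mL final, and were incubated 18 hours at 37 degrees C. Viability was read by CellTiter-Glo luminescence. Media-only wells were set as complete cell-killing and DMSO as no toxicity.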
# A549 tox = counter-screen for Nrf2 inhibitors: cytotoxicity in A549 cells. Potency, µM (highest dose often 46 µM), hits mostly inhibitors. 390,000 tested, 0.16% active. A549 ARE-Fluc cells, CellTiter-Fluor viability, 18-24 h
#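 Cytotoxicity counterscreen: CellTiter-Fluor fluorescence was measured in A549 ARE_Fluc cells after 18-24 h of compound exposure in a concentration series. The subsequent BugLite luminescent read reports ARE-luciferase activity.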
# Nrf2 inh = inhibitors of Nrf2 signaling; 360,000 tested, 2.1% active; Potency, µM (highest dose often 46 µM), most hits filed as inhibitors; AID 504444; A549 ARE-Fluc reporter, luciferase luminescence, 18-24 h; further: nearly all actives have a fitted effect of over 60% in size
#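 Nrf2 activity is the BugLite luminescence, read 15 min after reagent at room temperature, following CellTiter-Fluor cytotoxicity readout (30 min, 37C). Compound titrations were applied for 18-24 h to 5000 A549 ARE_Fluc cells/well in 5% FBS OPTI-MEM.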
# A number is an active result; n = inactive; u = inconclusive; x = no result shown; ! = not active in a repeat; [ ] = remark or other dose. The call rests on the fitted dose curve; in most records, active means well fitted curve in the direction sought with a large enough effect; inconclusive means small, poorly fitted or top-dose-only effect, or another doubt; inactive means no such curve, though single readings can be large; an effect the other way counts as inactive or inconclusive.
SMILES,S2 tox,ATXN2 expr inh,TGFb SMAD3 inh,HepG2 tox,A549 tox,Nrf2 inh
CCOc1c(Br)cc(CNC2CCCCCCC2)cc1OC,u,x,u,11µM,u,u
COc1cc(C)ccc1OCC(=O)OCC(=O)c1[nH]c(C)c(C(C)=O)c1C,n,n,n,n,n,n
CCOC(=O)C1(CCOc2ccccc2)CCN(Cc2cccc3nonc23)CC1,n,x,n,n,n,21µM
COc1ccccc1CCNC(=O)Cc1c(C)c2cc(Cl)c(O)cc2oc1=O,x,x,n,n,n,n
CCCSCCCNC(=O)C1CCN(C(=O)c2cnn(-c3ccccc3)c2-n2cccc2)CC1,n,n,u,n,n,n
COc1cc2cnc(-c3ccccc3)c(-c3ccc(C(F)(F)F)cc3)c2cc1OC,u,u,11µM,n,u,u
O=C(N/N=C/c1ccc(O)c2ncccc12)c1cccc(Br)c1,u,u,13µM,n,u,n
N=C1SC(c2ccccc2)C(=O)N1c1ncc(Cc2ccccc2Cl)s1 (centres undefined),x,18µM,u,n,n,n
CCN(CC(O)CON=C1c2ccccc2-c2ccccc21)S(=O)(=O)c1ccc(Cl)cc1 (centres undefined),x,u,n,n,n,u
CC(C)CN(CC(C)C)S(=O)(=O)c1ccc(C(=O)Nc2sc3c(c2C(N)=O)CCN(C(C)C)C3)cc1,x,u,n,11µM,n,x
O=C(Nc1ccccc1O)c1c(O)c2c([nH]c1=O)CCCC2,u,n,12.6µM,n,n,u
CCc1nnc(NS(=O)(=O)c2ccc(N=Cc3c(C)[nH]n(-c4ccc(C)c(C)c4)c3=O)cc2)s1,n,n,n,7.1µM,n,n
Oc1ccccc1/C=N/NC(=S)NC1CC2CC1C1C=CCC21 (centres undefined),u,n,u,18µM,u,n
O=C(Nc1ccc(N2CCCC2)c(Cl)c1)c1ccco1,n,n,n,n,n,u
COc1cccc(C2c3c(ncn(CCN4CCOCC4)c3=N)Oc3ccc4ccccc4c32)c1 (centres undefined),x,x,x,x,n,n
Cc1ccc(OCCN2CCN(C(=O)CCC(=O)Nc3nnc(C(C)C)s3)CC2)cc1,n,n,n,n,u,12µM
CCN(CC)c1ccc(/C=N/NC(=O)c2cccc(S(=O)(=O)N3CCOCC3)c2)cc1,n,n,n,n,n,u
Cc1cccc(C(=O)N2CCN(c3ncnc4c3cnn4-c3ccccc3)CC2)c1,n,n,n,n,n,18.4µM
CC(=O)c1ccc(N2CCN(c3ncnc4c3nc3n4CCCC3)CC2)cc1,x,x,u,n,n,23µM
COc1cc(/C=N/NC(=O)c2cccc(N3CCCC3=O)c2)ccc1O,n,n,n,n,n,n
Cc1c(C(=O)NCCN2CCC(c3ccccc3)CC2)cnn1-c1nccc(-c2cccs2)n1,28.2µM,x,x,x,x,x
Cc1ccc(S(=O)(=O)Nc2ccc3c(c2)OCCO3)cc1,n,n,u,n,n,n
O=C(NCC1CCN(Cc2cccc(Cl)c2)CC1)Nc1ccc(F)c(Cl)c1,22µM,u,22µM,n,n,u
CCC(=O)Nc1ccc2nc(SCCOc3ccc(C)cc3OC)sc2c1,u,n,n,n,n,u
N#Cc1c(C(F)(F)F)cc(-c2ccc(F)cc2)[nH]c1=O,n,n,n,n,n,u
SMILES,S2 tox,ATXN2 expr inh,TGFb SMAD3 inh,HepG2 tox,A549 tox,Nrf2 inh
Cc1ccc(NC(=O)CSc2nc(-c3ccco3)cc(C(F)(F)F)n2)cc1,n,n,n,n,n,n
COC(=O)C1=C(C)NC(=O)/C1=C\c1cc(C)n(-c2ccccc2C)c1C,n,n,n,n,n,u
COC(CNC(=O)c1ccc2c3c(onc13)-c1ccccc1C2=O)OC,x,u,11µM,n,u,u
CCC(C)[C@H]1O[C@]2(C=C[C@@H]1C)C[C@@H]1C[C@@H](C/C=C(\C)[C@@H](O[C@H]3C[C@H](OC)[C@@H](O[C@H]4C[C@H](OC)[C@H](NC(C)=O)[C@H](C)O4)[C@H](C)O3)[C@@H](C)/C=C/C=C3\CO[C@@H]4[C@H](O)C(C)=C[C@@H](C(=O)O1)[C@]34O)O2 (some centres undefined),3.16µM!,x,x,x,x,x
COc1ccc(C(=O)N2CCC2)cc1S(=O)(=O)NCc1ccc(Cl)cc1,n,n,n,n,n,n
COC(=O)N1C(=O)[C@@](c2ccccc2)(C2CCCCC2)N1C(=O)OC,20µM,u,u,n,n,u
Cc1cc(C)c(CN2CCN(CCCn3cnc(C(=O)Nc4ccc(C)c(C)c4)n3)CC2)c(C)c1,x,u,u,18µM,u,n
O=C(NCc1ccco1)c1ccc2c(c1)N(Cc1ccccc1)C(=O)CS2,n,n,n,n,n,23µM
S=C(NCCN1CCOCC1)N1CCN(c2cccc(Cl)c2)CC1,n,n,n,n,n,u
CC(=O)NC(c1ccc(F)c(F)c1)c1nc(-c2cccc(F)c2)cs1 (centres undefined),u,n,n,n,x,x
CC(C)(C)c1ccc(OCC(O)CN(CCO)CC(O)Cn2ccc3ccccc32)cc1 (centres undefined),n,n,11µM,n,n,n
COc1ccc(-c2nc3ccccc3s2)cc1O,n,n,n,n,n,u
CC(=O)c1c(C)[nH]c(C(=O)OCC(=O)Nc2cc(S(=O)(=O)N3CCCC3)ccc2Cl)c1C,n,n,u,n,n,21µM
O=C(Nc1ccc(-c2cc(C(F)(F)F)nn2-c2ccccc2)cc1)c1cccc(F)c1,x,x,x,n,u,13µM
O=C(Nc1ccc(S(=O)(=O)Nc2ccccc2)cc1)C1COc2ccccc2O1 (centres undefined),n,n,12.6µM,n,n,18.4µM
Cc1cccc(N(CC(O)CON=C2c3ccccc3-c3ccccc32)S(C)(=O)=O)c1 (centres undefined),n,u,u,n,u,18µM
CCCNS(=O)(=O)c1cccn1-c1ncc(C(F)(F)F)cc1Cl,n,n,n,n,n,n
N=c1c2c(n(Cc3ccc(Cl)cc3)c3c1CCC3)CCC2,n,u,u,n,n,u
O=C(N/N=C/c1cccc(Br)c1)C1CC(=O)N(c2ccccc2)C1 (centres undefined),n,n,n,n,n,n
NC(Cc1ccc(Cl)cc1)c1csc(NC(=O)NCCc2ccccc2)n1 (centres undefined),28µM,u,u,n,x,x
O=C(NCCc1nc2ccccc2[nH]1)c1ccc(Cl)c([N+](=O)[O-])c1,n,n,n,n,n,n
CCCC(=O)N1c2nc(-c3ccco3)nn2C2(CCCCC2)[C@@H]2CCCC[C@@H]21,x,x,u,n,n,n
CCOC(=O)Nc1ccc2c(CNC(C)c3ccccc3OC)cc(=O)oc2c1 (centres undefined),n,u,n,n,u,13µM
